The results in this text go back to PubChem BioAssay (NCI).

Some test systems named below: SR leukemia; OVCAR-8 ovarian; OVCAR-4 ovarian; SK-OV-3 ovarian; IGROV1 ovarian; OVCAR-3 ovarian; HS 578T breast; NCI/ADR-RES ovarian; T-47D breast; BT-549 breast; MDA-MB-435 melanoma; SW-620 colon; MCF7 breast; HCT-116 colon; HCC-2998 colon; KM12 colon; RPMI-8226 leukemia; OVCAR-5 ovarian.
Common to all, as to assay: NCI-60 one-dose screen, 48 h (100 = growth as untreated, 0 = no growth, -100 = all killed)
What all share (conditions): 10 µM unless noted

Each structure is given as a SMILES string. Where “and” joins values, the source holds several entries; their conditions need not be identical. Identical values can stand only once. This is part of a sample that, as a whole, favours compounds with a hit. Of some 83,000 tested, about 20% had one in any assay.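 Each cell line was grown in a 96-well plate and treated with one concentration of compound for 48 hours. Values below 10 were considered active.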 Calls of active or inactive are those of the source.

On to `COc1cc(C(=O)c2ccc3c(c2)OCO3)cc(OC)c1OC`, for which the growth with SR leukemia was 19.8% (inactive) and 12% (inactive); in the assay with OVCAR-8 ovarian, 33.9% (inactive) and 36.5% (inactive); in the assay on OVCAR-4 ovarian it was 80.8% (inactive) and 53.9% (inactive); with SK-OV-3 ovarian, 24.2% (inactive) and 27.7% (inactive); in the assay on IGROV1 ovarian, 11.1% (inactive) and 30.7% (inactive); in the assay on OVCAR-3 ovarian, -38.3% (active) and -26.6% (active). Moreover, the growth is 19.2% (inactive) and -19.2% (active) in the assay with HS 578T breast; 10.9% (inactive) and 25% (inactive) in the assay on NCI/ADR-RES ovarian; 34.4% (inactive) and 32.8% (inactive) in the assay on T-47D breast; 45.5% (inactive) and 30.3% (inactive) with BT-549 breast; -19.5% (active) and -21.3% (active) with MDA-MB-435 melanoma; 16.1% (inactive) and 9.92% (active) in the assay on SW-620 colon. Also, the growth in the assay with MCF7 breast was 23.2% (inactive) and 14.8% (inactive); with HCT-116 colon it was 27.2% (inactive) and 24.5% (inactive); in the assay on HCC-2998 colon it was 60.1% (inactive) and 54.8% (inactive); with KM12 colon, 24.7% (inactive) and 27.3% (inactive).
For the molecule `CC(=O)Nc1ccc(O)cc1`, the growth with RPMI-8226 leukemia was 105% (inactive); with OVCAR-8 ovarian, 92.1% (inactive) and 103% (inactive) and 109% (inactive); with OVCAR-5 ovarian, 91.6% (inactive) and 118% (inactive) and 105% (inactive); in the assay on OVCAR-4 ovarian, 105% (inactive) and 131% (inactive); with SK-OV-3 ovarian it was 114% (inactive) and 115% (inactive) and 91.5% (inactive); with OVCAR-3 ovarian, 103% (inactive) and 102% (inactive) and 107% (inactive). The growth in the assay with HS 578T breast was 113% (inactive) and 109% (inactive); in the assay on NCI/ADR-RES ovarian it was 101% (inactive) and 93.7% (inactive) and 104% (inactive); in the assay on T-47D breast it was 116% (inactive) and 103% (inactive) and 93.9% (inactive); with BT-549 breast, 94.3% (inactive) and 78.1% (inactive) and 101% (inactive); with MDA-MB-435 melanoma, 105% (inactive) and 109% (inactive) and 110% (inactive); in the assay on SW-620 colon, 106% (inactive) and 108% (inactive) and 103% (inactive). The growth in the assay on MCF7 breast was 100% (inactive) and 68.3% (inactive) and 107% (inactive); in the assay with HCT-116 colon it was 100% (inactive) and 120% (inactive) and 104% (inactive); in the assay on HCC-2998 colon it was 102% (inactive) and 68.4% (inactive) and 110% (inactive); in the assay on KM12 colon, 99.4% (inactive) and 38.3% (inactive) and 107% (inactive).
In the case of `NC(=S)NN=C1CCC(C2CCCCC2)CC1` (stereo unspecified), the growth in the assay on RPMI-8226 leukemia was 67.1% (inactive) and 74.9% (inactive); in the assay with OVCAR-8 ovarian it was 100% (inactive) and 98.8% (inactive); in the assay with OVCAR-5 ovarian, 110% (inactive) and 93.3% (inactive); in the assay with OVCAR-4 ovarian, 33.8% (inactive); with SK-OV-3 ovarian it was 100% (inactive) and 101% (inactive); in the assay on IGROV1 ovarian, 98.2% (inactive) and 89.4% (inactive). The growth with OVCAR-3 ovarian is 83.9% (inactive) and 85.7% (inactive); with HS 578T breast, 79.3% (inactive) and 109% (inactive); in the assay on NCI/ADR-RES ovarian, 96.8% (inactive) and 102% (inactive); with T-47D breast, 44.1% (inactive) and 40% (inactive); in the assay on BT-549 breast, 102% (inactive) and 92.5% (inactive); in the assay with MDA-MB-435 melanoma it was 79.1% (inactive) and 77.2% (inactive). Moreover, the growth in the assay with SW-620 colon is 84.6% (inactive) and 88.6% (inactive); in the assay with MCF7 breast, 83% (inactive) and 95.1% (inactive); with HCT-116 colon, 73.9% (inactive) and 78.6% (inactive); with HCC-2998 colon, 92.9% (inactive) and 94.7% (inactive); in the assay with KM12 colon it was 94.5% (inactive) and 93.9% (inactive).
Regarding `Cc1ccc(S(=O)(=O)NCN2C(=O)c3ccccc3C2=O)cc1`, the growth was 101% (inactive) in the assay with SR leukemia; 108% (inactive) in the assay with OVCAR-8 ovarian; 110% (inactive) in the assay on OVCAR-5 ovarian; 96.7% (inactive) with OVCAR-4 ovarian; 98.4% (inactive) in the assay on SK-OV-3 ovarian; 113% (inactive) with OVCAR-3 ovarian. In addition, the growth was 108% (inactive) in the assay on HS 578T breast; 110% (inactive) in the assay with NCI/ADR-RES ovarian; 110% (inactive) with T-47D breast; 101% (inactive) in the assay on BT-549 breast; 111% (inactive) in the assay on MDA-MB-435 melanoma; 108% (inactive) with SW-620 colon. Besides, the growth in the assay with MCF7 breast was 95.2% (inactive); in the assay with HCT-116 colon, 98.5% (inactive); with HCC-2998 colon, 99.4% (inactive); with KM12 colon, 110% (inactive).
Consider `COc1cc(C(=O)N/N=C/c2ccc(N(C)C)cc2)cc(OC)c1OC`, for which the growth in the assay with SR leukemia is 6.85% (active); with OVCAR-8 ovarian, 21.2% (inactive); in the assay on OVCAR-5 ovarian, 44.5% (inactive); in the assay with OVCAR-4 ovarian it was 61.7% (inactive); in the assay on SK-OV-3 ovarian it was 10.9% (inactive); in the assay on OVCAR-3 ovarian, -11.7% (active). Further, the growth is 46.4% (inactive) in the assay with HS 578T breast; -40.1% (active) with NCI/ADR-RES ovarian; 63.3% (inactive) in the assay on T-47D breast; -11.9% (active) in the assay with MDA-MB-435 melanoma; 26.2% (inactive) with SW-620 colon; 18.3% (inactive) in the assay with MCF7 breast. Further, the growth in the assay on HCT-116 colon was 10.1% (inactive); with HCC-2998 colon, 12% (inactive); in the assay with KM12 colon it was 17% (inactive).
On to `CC1CCCC(=O)O1` (stereo unspecified), for which the growth in the assay on RPMI-8226 leukemia was 96.7% (inactive) and 94.7% (inactive); in the assay on OVCAR-8 ovarian, 110% (inactive) and 95.2% (inactive); in the assay with OVCAR-5 ovarian, 101% (inactive); in the assay on OVCAR-4 ovarian, 96% (inactive) and 104% (inactive); in the assay with SK-OV-3 ovarian it was 98% (inactive) and 110% (inactive); with IGROV1 ovarian, 96% (inactive) and 99.9% (inactive). The growth with OVCAR-3 ovarian was 103% (inactive) and 115% (inactive); in the assay on HS 578T breast, 110% (inactive) and 105% (inactive); with NCI/ADR-RES ovarian, 103% (inactive) and 99.8% (inactive); with T-47D breast it was 101% (inactive) and 106% (inactive); with MDA-MB-435 melanoma, 97.2% (inactive) and 107% (inactive); in the assay with SW-620 colon, 105% (inactive) and 104% (inactive). Also, the growth with MCF7 breast is 96.3% (inactive) and 101% (inactive); in the assay on HCT-116 colon it was 105% (inactive) and 94.6% (inactive); in the assay with HCC-2998 colon it was 98.3% (inactive); in the assay on KM12 colon, 97.7% (inactive) and 106% (inactive).
